In PubChem BioAssay (NCATS):
Values without a mark were called inactive. Results filed as inconclusive are left out. The source made the active and inactive calls. The call rests on the fitted dose curve; in most records, active means well fitted curve in the direction sought with a large enough effect; inconclusive means small, poorly fitted or top-dose-only effect, or another doubt; inactive means no such curve, though single readings can be large; an effect the other way counts as inactive or inconclusive.

Columns and labels:
[1] = tested on: Nanoluciferase (engineered Oplophorus gracilirostris luciferase); assay: Primary Nanoluciferase (NLuc) qHTS assay for identification of artifact compounds. (AID 1845222);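 further: NLuc secreted into diluted conditioned medium of S16 cells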
Procedure, shortened: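 NLuc from S16 cell medium (1:55) plus test compounds, 15 min, room temperature. Luminescence after Nano-Glo (1:100) addition, 5 min.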

[2] = Primary redox qHTS assay for identification of artifact compounds. (AID 1845223)
Procedure, shortened: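 Redox-cycling detection via DTT (250 uM final) oxidation coupled to Amplex Red (25 uM)/HRP (250 mU/mL) in HBSS. 15 min preincubation plus 30 min after DTT, room temperature. Ex/Em 525/598 nm; 4-parameter Hill fit against DMSO and 10 uM DA3003.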

[3] = Quantitative High-Throughput drug screen in 47 multiple myeloma cell lines against the NCATS MIPE library collection: FR4_PLB cell viability assay (AID 1918924; further: nearly all actives have a fitted effect of over 35% in size; further: potency means the concentration at half of the fitted maximal effect)
Procedure, shortened: (§1)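 Approved and investigational drugs from MIPE 4.0 were added by pin tool to 500 cells per well. After 48 hours at 37C, ATP-based CellTiter-Glo luminescence indicated remaining viability.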

[4] = Quantitative High-Throughput drug screen in 47 multiple myeloma cell lines against the NCATS MIPE library collection: Delta47_JCRB cell viability assay (AID 1918925; further: nearly all actives have a fitted effect of over 45% in size; further: potency means the concentration at half of the fitted maximal effect)
Procedure, shortened: (§2)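 Steps: seed 500 cells per well; pin-transfer MIPE 4.0 library; incubate 48 h at 37C, 5% CO2, humidified; add CellTiter-Glo, 5 min room temperature; read luminescence.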

[5] = Quantitative High-Throughput drug screen in 47 multiple myeloma cell lines against the NCATS MIPE library collection: EJM_DSMZ cell viability assay (AID 1918926; further: nearly all actives have a fitted effect of over 30% in size; further: potency means the concentration at half of the fitted maximal effect)
Procedure, shortened: as §2

[6] = Quantitative High-Throughput drug screen in 47 multiple myeloma cell lines against the NCATS MIPE library collection: AMO1_DSMZ cell viability assay (AID 1918927; further: nearly all actives have a fitted effect of over 30% in size; further: potency means the concentration at half of the fitted maximal effect)
Procedure, shortened: as §2

[7] = Quantitative High-Throughput drug screen in 47 multiple myeloma cell lines against the NCATS MIPE library collection: ARP1_JJKsccF8 cell viability assay (AID 1918928; further: nearly all actives have a fitted effect of over 40% in size; further: potency means the concentration at half of the fitted maximal effect)
Procedure, shortened: (§3)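 Each line was plated at 500 cells/well and treated 48 h with library drugs. Viability came from CellTiter-Glo luminescence relative to DMSO and cell-free medium controls.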

[8] = Quantitative High-Throughput drug screen in 47 multiple myeloma cell lines against the NCATS MIPE library collection: ARD_JJKsccE7 cell viability assay (AID 1918929; further: potency means the concentration at half of the fitted maximal effect)
Procedure, shortened: as §2

[9] = Quantitative High-Throughput drug screen in 47 multiple myeloma cell lines against the NCATS MIPE library collection: Karpas620_DSMZ cell viability assay (AID 1918959); further: nearly all actives have a fitted effect of over 30% in size; further: potency means the concentration at half of the fitted maximal effect
Procedure, shortened: as §1

[10] = Quantitative High-Throughput drug screen in 47 multiple myeloma cell lines against the NCATS MIPE library collection: Karpas417_ECACC cell viability assay (AID 1918961); details: Karpas417 myeloma viability, CellTiter-Glo ATP luminescence, 48 h; viability (% of DMSO): at 45.8 µM (top of the series)
Procedure, shortened: (§4)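 Inhibition of cell viability is measured here. Each line was plated at 500 cells per well, treated with MIPE 4.0 drugs, kept 48 hours at 37C, then assayed for ATP content by CellTiter-Glo luminescence.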

[11] = Quantitative High-Throughput drug screen in 47 multiple myeloma cell lines against the NCATS MIPE library collection: KHM11_PLB cell viability assay (AID 1918962); further: nearly all actives have a fitted effect of over 35% in size; further: potency means the concentration at half of the fitted maximal effect
Procedure, shortened: as §1

[12] = Quantitative High-Throughput drug screen in 47 multiple myeloma cell lines against the NCATS MIPE library collection: JIM3_ECACC cell viability assay (AID 1918963; further: nearly all actives have a fitted effect of over 35% in size; further: potency means the concentration at half of the fitted maximal effect)
Procedure, shortened: as §1

[13] = Quantitative High-Throughput drug screen in 47 multiple myeloma cell lines against the NCATS MIPE library collection: JIM1_ECACC cell viability assay (AID 1918964; further: potency means the concentration at half of the fitted maximal effect)
Procedure, shortened: as §2

[14] = Quantitative High-Throughput drug screen in 47 multiple myeloma cell lines against the NCATS MIPE library collection: INA6_PLB cell viability assay (AID 1918965; further: nearly all actives have a fitted effect of over 55% in size; further: potency means the concentration at half of the fitted maximal effect)
Procedure, shortened: as §4

[15] = Quantitative High-Throughput drug screen in 47 multiple myeloma cell lines against the NCATS MIPE library collection: Karpas25_ECACC cell viability assay (AID 1918968; further: nearly all actives have a fitted effect of over 35% in size; further: potency means the concentration at half of the fitted maximal effect)
Procedure, shortened: as §2

[16] = Quantitative High-Throughput drug screen in 47 multiple myeloma cell lines against the NCATS MIPE library collection: KMS27_JCRB cell viability assay (AID 1918970); details: KMS27 myeloma cells, CellTiter-Glo ATP viability, 48 h; viability (% of DMSO): at 45.8 µM (top of the series); further: nearly all actives have a fitted effect of over 30% in size; further: potency means the concentration at half of the fitted maximal effect
Procedure, shortened: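 ATP-based viability (CellTiter-Glo luminescence) is measured in cells treated 48 h with approved and investigational drugs at 37 °C. Controls are DMSO-only wells for full viability and media-only wells for none.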

[17] = Quantitative High-Throughput drug screen in 47 multiple myeloma cell lines against the NCATS MIPE library collection: KMM1_JCRB cell viability assay (AID 1918960); further: nearly all actives have a fitted effect of over 30% in size; further: potency means the concentration at half of the fitted maximal effect
Procedure, shortened: as §3

[18] = Quantitative High-Throughput drug screen in 47 multiple myeloma cell lines against the NCATS MIPE library collection: H1112_PLB cell viability assay (AID 1918967; further: nearly all actives have a fitted effect of over 30% in size; further: potency means the concentration at half of the fitted maximal effect)
Procedure, shortened: as §2

[19] = Quantitative High-Throughput drug screen in 47 multiple myeloma cell lines against the NCATS MIPE library collection: KMS12BM_JCRB cell viability assay (AID 1918971); further: nearly all actives have a fitted effect of over 35% in size; further: potency means the concentration at half of the fitted maximal effect
Procedure, shortened: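 Myeloma cell lines, 500 cells per well, exposed to MIPE 4.0 library compounds for 48 h at 37C, 5% CO2. Viability from ATP by CellTiter-Glo luminescence; normalised to DMSO (100%) and media-only (0%) wells.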

[20] = Quantitative High-Throughput drug screen in 47 multiple myeloma cell lines against the NCATS MIPE library collection: JJN3_DSMZ cell viability assay (AID 1918966; further: nearly all actives have a fitted effect of over 50% in size; further: potency means the concentration at half of the fitted maximal effect)
Procedure, shortened: as §2

| Structure (SMILES) | Potency [1] | outcome [2] | Potency [3] | Potency [4] | Potency [5] | Potency [6] | Potency [7] | Potency [8] | Potency [9] | Potency [10] | Potency [11] | Potency [12] | Potency [13] | Potency [14] | Potency [15] | Potency [16] | Potency [17] | Potency [18] | Potency [19] | Potency [20] |
| --- | --- | --- | --- | --- | --- | --- | --- | --- | --- | --- | --- | --- | --- | --- | --- | --- | --- | --- | --- | --- |
| NS(=O)(=O)c1cc(Cl)c(Cl)c(S(N)(=O)=O)c1 | inactive | inactive | inactive | inactive | inactive | inactive | 8.33 µM (active) | inactive | inactive | inactive | inactive | inactive | inactive | inactive | inactive | inactive |  |  |  |  |
| CCN1CCN(c2ccc(Nc3cc(N(C)C(=O)Nc4c(Cl)c(OC)cc(OC)c4Cl)ncn3)cc2)CC1 | inactive | inactive | 18.7 µM (active) | 0.0093 µM (active) |  | inactive | inactive |  |  |  |  | inactive |  |  | 18.7 µM (active) | inactive | inactive | inactive | 16.6 µM (active) |  |
| C[C@@H](N)c1ccc(C(=O)Nc2ccnc3[nH]ccc23)cc1 | inactive | inactive | 26.4 µM (active) | 26.4 µM (active) | 23.5 µM (active) | 23.5 µM (active) |  | 26.4 µM (active) |  |  | 20.9 µM (active) | 20.9 µM (active) | 13.2 µM (active) | 20.9 µM (active) |  | 18.7 µM (active) |  | 23.5 µM (active) |  | 20.9 µM (active) |
| CC(C)(O)CC(=O)NCCn1ccc2ncnc(Nc3ccc(Oc4cccc(C(F)(F)F)c4)c(Cl)c3)c21 | inactive | inactive | 26.4 µM (active) | 18.7 µM (active) |  | 16.6 µM (active) |  |  | 5.9 µM (active) |  |  | 23.5 µM (active) |  | 29.6 µM (active) | 23.5 µM (active) |  | 5.26 µM (active) |  | 23.5 µM (active) |  |
| C[C@@]1(C(=O)Nc2ccc(F)nc2)CCCN1c1nc(Nc2cc(C3CC3)[nH]n2)c2cccn2n1 | inactive | inactive | 0.166 µM (active) | 0.0166 µM (active) |  | 0.0935 µM (active) |  | 0.001 µM (active) |  |  |  | 0.0148 µM (active) |  | 13.2 µM (active) | 0.0332 µM (active) | 0.0526 µM (active) |  |  | 0.935 µM (active) | 0.105 µM (active) |
| CN1C(=O)C(Cc2c[nH]c3ccccc23)NC1=S (configuration not stated) | inactive | inactive | inactive | inactive | inactive | inactive | inactive |  | inactive |  |  | inactive |  | inactive | 13.2 µM (active) | inactive | inactive | inactive | 13.2 µM (active) | inactive |
| Fc1ccc(CNc2ncnc3ccc(F)cc23)cc1 | inactive | inactive |  | 7.43 µM (active) | 6.62 µM (active) | 7.43 µM (active) | 6.62 µM (active) | 4.69 µM (active) | 5.9 µM (active) |  |  | 11.8 µM (active) |  | 8.33 µM (active) | 3.72 µM (active) |  | 4.18 µM (active) |  | 3.72 µM (active) |  |
| Cc1ccc2c(c1)C(=O)[C@]1(O)CCN(c3ccccc3)C1=N2 | inactive | inactive | inactive | inactive |  |  |  | inactive | inactive |  |  |  | inactive |  |  |  | inactive |  |  |  |
| O=C(Nc1ccc(OC(F)(F)F)cc1)c1sccc1NCc1ccnc2ccccc12 | inactive | inactive | 4.69 µM (active) | 5.26 µM (active) |  | 23.5 µM (active) |  |  | 4.69 µM (active) |  |  |  |  | 18.7 µM (active) | 13.2 µM (active) |  |  |  | 14.8 µM (active) | 9.35 µM (active) |
| CC[C@H](CC#N)OC(=O)N[C@@H](C)c1cccc(NC(=O)Nc2ccc(-c3cnco3)c(OC)c2)c1 | inactive | inactive | 1.48 µM (active) |  | 11.8 µM (active) | 0.418 µM (active) |  | 14.8 µM (active) | 18.7 µM (active) |  |  | 1.32 µM (active) | 13.2 µM (active) | 1.05 µM (active) |  | 14.8 µM (active) | 0.418 µM (active) | 1.66 µM (active) | 1.48 µM (active) |  |
| CNC(=O)c1c(-c2ccc(F)cc2)oc2cc(N(CCO)S(C)(=O)=O)c(C3CC3)cc12 | inactive | inactive | 23.5 µM (active) |  |  |  |  |  |  |  |  |  |  |  | 20.9 µM (active) |  |  |  |  |  |
| CNC(=O)c1ccc2c(C(=Nc3cccc(CN(C)C)c3)c3ccccc3)c(O)[nH]c2c1 | inactive | inactive | inactive | 23.5 µM (active) |  |  | inactive |  |  |  | 1.32 µM (active) |  |  | 20.9 µM (active) | 13.2 µM (active) | 2.35 µM (active) |  | 14.8 µM (active) | inactive | 2.64 µM (active) |
